# Laboratory results from the supplement of paper PMC4466236.
# Whole data set: some 33,000 sequences, median “E-score (dimensionless, -0.5 to 0.5)” near -0.058, cut for the highest 2% near 0.35. The sample as a whole holds a higher share of the highest values than the screen did.
# Tested on: MvaT
# Test: PBM 8-mer E-score (mean of HK and ME arrays) (E-score (dimensionless, -0.5 to 0.5)); higher = stronger relative binding preference
# Description: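 Protein binding microarray: GST-tagged full-length MvaT (P. aeruginosa PAO1) bound to two universal double-stranded 60-mer arrays (ME and HK), each with a constant 25-mer primer and a variable 35-mer region covering all 8-mers. The 8-mer E-score (rank-based, range -0.5 to 0.5, >0.45 = specific binding) is the mean of the two arrays.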
row,Sequence,PBM 8-mer E-score
1,TACATAAA,0.307
2,AAGTTATG,0.349
3,GTATATTA,0.438
4,CCAGATGG,-0.281
5,AATTAATC,0.366
6,ATTTTAAC,0.307
7,TAATATTA,0.474
8,ATATATGG,0.42
9,AACTATTC,0.255
10,TATATAGA,0.434
11,CTTATTTC,0.291
12,GGCACCCA,-0.148
13,AACCACTC,0.00691
14,GCTTAAAC,0.121
15,CTATTAAC,0.315
16,CTATTAGC,0.136
17,ATGGAGAC,-0.0433
18,CTTGGCCC,-0.249
19,CAGTTATG,0.189
20,CCACGCGC,-0.112
21,CTCTATAA,0.081
22,CTAATGTA,0.23
23,GGATATAC,0.208
24,GAACTTAA,0.263
25,AATAACTA,0.348
26,AGAAATAC,0.157

row,Sequence,PBM 8-mer E-score
1,AGATACCC,-0.0322
2,TACTCCAA,0.097
3,GATTATTA,0.391
4,ATTTTATC,0.202
5,CGATAGCC,-0.14
6,TATTTTCA,0.277
7,CACAACGA,0.0491
8,CATATAGG,0.151
9,ATAATGCG,0.271
10,GAAGTTGA,0.0448
11,CAGCACAA,-0.0547
12,AAGGGTAA,0.109
13,GTTATATA,0.456
14,AATTCTAG,0.157
15,AACTAAAA,0.345
16,ATTAACAC,0.328
17,AAATTAAG,0.361
18,AGTTTAAT,0.379
19,AGAAGTTC,0.223
20,ACTCAGAT,0.101
21,GACTAATA,0.297
22,AAAATACT,0.272
23,AATTTAAC,0.31
24,CAAAGTTA,0.265
25,ATATAACC,0.37
26,ACCTACGA,-0.0935

row,Sequence,PBM 8-mer E-score
1,AATAAAGT,0.372
2,CGATACCC,-0.141
3,TAATTTAA,0.457
4,CGTTGGCC,-0.25
5,AGTATACA,0.321
6,AATAACCT,0.228
7,GATTTAAA,0.395
8,CAAACTAC,0.248
9,ATAATAAT,0.463
10,CTACTAAG,-0.00927
11,AGGATAAG,0.0764
12,AGGATAAA,0.22
13,TCTAGAAA,0.0814
14,AGGCTAAG,-0.0142
15,CGCGATAA,0.143
16,TCATGACA,-0.0413
17,ATAAACTG,0.175
18,GAGACATC,-0.0544
19,CGCTTGCC,-0.327
20,GACGTACA,0.034
21,ATCGACAC,-0.0169
22,AAATTTAA,0.408
23,ATCAGGCA,-0.0666
24,GTCTGAGA,-0.139
25,AAATTAGA,0.191
26,AAGAATAC,0.118

row,Sequence,PBM 8-mer E-score
1,AGCTCGGA,-0.141
2,ATATGTTA,0.423
3,CGGTACTA,-0.0157
4,AAATTTTA,0.35
5,TAATACCA,0.336
6,CAATTTAG,0.2
7,GGATAAAA,0.265
8,AAGTAATA,0.379
9,GTAATTGA,0.264
10,GATTATAA,0.41
11,CTTATTAA,0.362
12,AGAATTAA,0.301
13,GATTCAGA,-0.0136
14,CAGACAAA,0.0494
15,ATTAAAAG,0.393
16,GTAGTATA,0.319
17,ACGATTAT,0.245
18,CTAATACA,0.325
19,ACGAGGCT,-0.135
20,GTCGTGAA,-0.22
21,AAAAAAAA,0.271
22,GCCGAACC,-0.115
23,CCTGGGCC,-0.238
24,GTGTGGGA,0.0582
25,TGGATACA,-0.00533
26,GTTTAAAA,0.293

row,Sequence,PBM 8-mer E-score
1,AAAAAATT,0.153
2,GATTCTGA,-0.00658
3,CGTATAAG,0.147
4,CACTTGTA,0.139
5,AATATATC,0.445
6,CGTCCAAC,-0.205
7,AAAATAGT,0.228
8,CTATAGTC,-0.0729
9,GAAAAATA,0.317
10,TGTTACAA,0.257
11,CTATTCTA,0.131
12,ACTGAAAG,-0.0474
13,ATATAGAC,0.224
14,CCTAACCA,-0.103
15,AGCTCCCG,-0.29
16,ACTTATAC,0.326
17,ATAAATAC,0.362
18,ACGTATGA,-0.1
19,GATAATGC,0.151
20,AAGTTAGA,0.302
21,ACTATATG,0.306
22,TCCCGGAA,-0.126
23,AAGATAAT,0.287
24,GATATTCC,0.229
25,CCAGATAA,0.165
26,AATTAAAC,0.382

row,Sequence,PBM 8-mer E-score
1,GATCTGAC,-0.0641
2,GCGTGAAC,-0.168
3,AGATGAGA,0.0308
4,AAAAGTTG,0.221
5,CGTATTAG,0.0961
6,ATATAGCG,0.333
7,AAGGACCA,-0.154
8,CTCGGAAG,-0.0476
9,ACGGATAT,0.113
10,GCCCACGA,-0.205
11,TAATAGGA,0.222
12,GTACCTTA,0.119
13,ATCGTATA,0.115
14,GTAAATGA,0.222
15,ATTAAACA,0.391
16,ATCTTCCC,-0.117
17,ATATAAGC,0.311
18,AACATGTA,0.347
19,GGACTCCC,-0.283
20,TACGAGGA,-0.05
21,TATTAACA,0.437
22,GGTATTAA,0.34
23,CCTGGTTC,-0.254
24,TCTTTTAA,0.296
25,CATTAATA,0.369
26,AGAATATC,0.195

row,Sequence,PBM 8-mer E-score
1,AGAATTTC,0.122
2,GTAAGCGA,0.0773
3,CATATCAC,0.15
4,GACTTATA,0.312
5,GGACAGTA,-0.0349
6,ATAAAGGA,0.0948
7,GTCTTCGA,-0.0711
8,TATGGACA,0.0866
9,GCATATGA,0.176
10,ATAACATA,0.359
11,GCGAGCCA,-0.16
12,AATGTGAG,0.0855
13,ATAACCTA,0.182
14,GTATATCA,0.237
15,AAGTTAAT,0.385
16,AAAATAAC,0.378
17,AAAAGTCA,0.0201
18,CATGTATA,0.264
19,CTTCAACA,0.0315
20,ACAAATTA,0.35
21,GTCAATTA,0.164
